Source: PubChem BioAssay (National Center for Advancing Translational Sciences (NCATS))
D1 PAM: enhances dopamine response at the human D1 receptor. P21728. HEK293 TREx D1 cells, calcium flux, dopamine EC20 potentiation. potentiation, % at 10 µM. 360,000 compounds, 0.036% hits. AID 504651; in the data active means potentiation above about 30%; further: 0% is about no effect
Target sequence (P21728 whole entry, looked up): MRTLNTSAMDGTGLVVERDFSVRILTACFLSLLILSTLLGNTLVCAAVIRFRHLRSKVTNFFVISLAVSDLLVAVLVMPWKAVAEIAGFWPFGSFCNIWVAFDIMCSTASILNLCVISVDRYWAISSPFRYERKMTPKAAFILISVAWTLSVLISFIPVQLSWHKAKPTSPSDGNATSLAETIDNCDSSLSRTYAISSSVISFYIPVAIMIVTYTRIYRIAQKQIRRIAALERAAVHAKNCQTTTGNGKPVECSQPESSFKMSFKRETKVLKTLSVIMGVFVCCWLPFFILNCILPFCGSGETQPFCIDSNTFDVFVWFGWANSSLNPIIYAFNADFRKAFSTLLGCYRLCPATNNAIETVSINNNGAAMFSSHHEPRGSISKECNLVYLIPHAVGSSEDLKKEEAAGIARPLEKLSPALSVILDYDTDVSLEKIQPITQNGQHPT
TRHR agonist: agonists of human TRH receptor; 360,000 compounds, 0.18% hits; P34981; activation, % at 2 µM; TRHR cells, calcium flux fluo-8, FDSS agonist mode; AID 493084; further: 0% is about no effect
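TRHR-expressing cells, plated overnight in medium with 10% serum, were loaded with fluo-8 calcium dye at room temperature. After a 10 s baseline, library compound was pin-added and calcium release was recorded kinetically (ex 480/em 530) as agonist response.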
D1 agonist: activates the human D1 dopamine receptor; P21728; HEK293 T-REx D1 cells, calcium flux, agonist mode; activation, % at 2 µM; 360,000 compounds, 1% hits; AID 504660; further: 0% is about no effect
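Agonism was scored from calcium flux recorded over 180 s (1 read/s) after pintool compound addition, following a 10-cycle baseline. Cells were inducible force-coupled HEK293 TREx D1, plated overnight at 30 C and loaded with no-wash calcium dye.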
D1 antagonist: antagonists of human D1 dopamine receptor. HEK293 TREx D1 cells, calcium flux, dopamine EC80; hits give low values. activity change, negative = inhibition, % at 10 µM. 360,000 compounds, 3.2% hits; in the data active means activity change below about -30%; further: on the % scale 0 is the no-effect control and ±100 the full control effect
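Tetracycline-induced HEK293 Trex D1 cells, force-coupled to calcium, dye-loaded; compounds added and read 180 s, then EC80 dopamine added and calcium flux tracked kinetically another 180 s.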
TRHR PAM: TRH receptor (human) allosteric enhancement; TRHR cells, fluo-8 calcium fluorescence, EC20 TRH enhancement; 360,000 compounds, 0.66% hits; enhancement, % at 2 µM; P34981; AID 493056; in the data active means enhancement above about 30%; further: 0% is about no effect
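Enhancer read-out: after compound pinning and an initial kinetic agonist-mode read, an EC20 of TRH (10 nM final) was injected and fluo-8 calcium signal (Ex 480/Em 530) followed at 1 s/cycle for 100 cycles in TRHR-expressing cells.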
An asterisk follows results filed as active; ! = not confirmed by another sample. An excerpt weighted towards active compounds, which were near 4.7% of everything screened. Unless noted, no stated cut-off is given here; in the data, active means activation above about 30%; inactive means the rest.

SMILES	D1 PAM	TRHR agonist	D1 agonist	D1 antagonist	TRHR PAM
COc1ccc(C2C(C(C)=O)=C(C)N=c3s/c(=C\c4cc(C)n(C)c4C)c(=O)n32)c(OC)c1 (configuration not stated)	-7	53*	121*	-13	10
COc1cccc(NC(=O)CSc2nc3n[nH]c(C)c3c(=N)n2-c2cccc(OC)c2)c1	-9	0	2	-31*	2
CC(C)Oc1ccc(OCCCN2CCCCCC2)cc1	-8	0	-2	14	2
Cc1cccc(NC(=O)c2cccc(NC(=O)Cc3cccs3)c2)c1	-7	1	5	-48*	-2
COc1cc2cc(CNc3ccccc3)c(=O)n(CC(=O)Nc3ccccc3)c2cc1OC	2	5	37*	7	-3
N#CC(C#N)=C1C=C2C=C(N3CCOCC3)CCC2CC1 (configuration not stated)	17	231*	522*	10	-20
Cc1nc2c(-c3ccccc3)c(C)nn2c(SCC(N)=O)c1Cc1ccccc1	-3	0	-1	10	34*
Cc1cccnc1NC(=O)C1CCN(S(=O)(=O)c2ccc3c(c2)CCC(=O)N3)CC1	2	0	0	-43*	-2
CCOc1ccccc1CNCCN1CCOCC1	-3	1	2	6	0
CCC1=Nc2cc(C(=O)NCCN3CCOCC3)ccc2Sc2ccc(Br)cc21	-14	1	11	-36*	-1
N#C/C(=C\c1ccc(-c2ccc(C(=O)O)cc2)o1)c1nc2ccccc2[nH]1	-2	31*!	43*	3	4
CN(C)CC(C)(C)CNS(=O)(=O)CC12CCC(CC1=O)C2(C)C (configuration not stated)	0	1	-1	-75*	3
NC(=O)c1cc2ccc(O)cc2oc1=NCc1ccccc1	-8	26	150*	-17	0
O=[N+]([O-])c1ccccc1CN1CCN(Cc2c[nH]c3ccccc23)CC1	-10	2	19	-30*	20
O=C(CSc1nc(-c2cccs2)nc2cc(=O)[nH]n12)Nc1ccccc1Cl	-5	0	5	1	13
Cc1ccc(NC(=O)N(Cc2c[nH]c3ccccc23)C2CCCCCC2)cc1C	0	3	2	15	4
C/C(=C/CCC(C)[C@H]1CC[C@@]2(C)C3=C(CC[C@]12C)[C@@]1(C)CCC(=O)C(C)(C)[C@@H]1CC3)C(=O)O (some centres not stated)	-7	0	9	-34*	18
COc1ccccc1CNC(=O)CSc1ccc(-c2sc(-c3ccccc3)nc2C)nn1	-6	1	6	-29	-1
COc1ccc(S(=O)Cc2ccc(C(=O)NCc3cccc(OC)c3)o2)cc1 (configuration not stated)	-2	0	2	-35*	-3
N#Cc1ccc(-c2cccs2)nc1SCC(=O)Nc1cccc(C(F)(F)F)c1	0	1	4	6	1
CN(C(=S)Nc1ccc(Oc2ccccc2)cc1)C1CCCCC1	0	0	6	-33*	-6
O=[S+]([O-])(c1ccc2ncsc2c1)N1CCN([S+](=O)([O-])c2c(F)cccc2F)CC1	2	1	-1	-28	-1
Cc1cc2ccccc2n1CCNCc1c(C(=O)N2CCOCC2)nc2ccccn12	-1	0	5	1	2
CCc1c(C)nc2nc(SCc3ccccc3Cl)[nH]n2c1=O	-9	0	7	-43*	7
O=C(NN=C1CCCC1)c1cc(Br)ccc1O	-5	1	12	-18	1
SMILES	D1 PAM	TRHR agonist	D1 agonist	D1 antagonist	TRHR PAM
Cc1cc(F)ccc1NC(=O)c1csc2c1CCC(C)C2 (configuration not stated)	-6	0	4	-4	-9
CCOC(=O)c1cc2sccc2n1CC(=O)OC	-1	-1	0	-10	-2
C/C(=N/NC(=O)c1ccncc1)c1cc2ccc(O)cc2oc1=O	-2	24	41*	-7	5
COC(=O)CSc1ncc2c(n1)-c1ccccc1N(Cc1ccccc1C)S2(=O)=O	-6	-1	9	1	6
Cc1ccc(-n2c(=O)c3c(c4cc(C)ccc4n3C)n(CC(=O)Nc3ccc(F)cc3)c2=O)cc1	-1	-1	1	4	5
CCOc1ccc(Nc2oc(/C=C/c3ccc(OC)c(OC)c3)nc2C#N)cc1	5	-1	0	8	7
COc1ccc(NC(=O)N(C2CCCCC2)C(C)c2cccnc2)c(OC)c1 (configuration not stated)	-3	0	3	-7	-8
CCN(CC)c1ccc(NC(=O)c2cc(S(=O)(=O)N3CCc4ccccc43)cn2C)c(C)c1	-3	0	1	-34*	-2
O=c1cc(/N=C/c2coc3c(ccc4ccccc43)c2=O)[nH]c(=S)[nH]1	1	0	7	-31*	-1
Cc1nc(CS(=O)(=O)c2ccccn2)sc1C(=O)NNC(=O)c1ccccc1	-6	0	1	-32*	-1
Cc1ccc(C(=O)N/C(=C\c2cccs2)C(=O)NCCc2c[nH]c3ccccc23)cc1C	3	1	2	-39*	3
CCOC(=O)c1c(NC(=O)CSc2nnnn2-c2ccccc2)sc2c1CC(C)(C)NC2(C)C	2	1	6	-11	9
COc1ccc(Cl)cc1NC(=O)Cc1ccc(NC(=O)N2CCCCc3ccccc32)cc1	3	1	2	9	10
CC(C)(C)c1ccc(-c2nnc(-c3ccccc3NC(=O)c3ccc(F)cc3F)o2)cc1	-4	1	-1	-6	0
CC(C)c1ccc(CNCCSc2nnnn2-c2ccccc2)cc1	6	0	56*	10	6
CCCOc1ccc(CNC(=O)c2cc3ccccn3n2)cc1	2	-1	0	-16	-1
CSc1nc2c(c(=O)[nH]c(=O)n2C)n1Cc1ccccc1	1	0	5	2	31*
CCOC(=O)CSc1nc2cc3c(cc2c(=O)n1CCCC(=O)NCCc1ccc(OC)c(OC)c1)OCO3	-3	-1	1	2	-3
COC1=C/C(=C/c2c(N)n3nc(-c4ccc(C)cc4)sc3nc2=O)C=CC1=O	-3	5	7	14	0
CCn1c(C)[n+](CCOCC[n+]2c(C)n(CC)c3cc(Cl)c(Cl)cc32)c2cc(Cl)c(Cl)cc21	-5	0	0	-48*	-6
OCCOCCN1CCN(C(c2ccccc2)c2ccc(Cl)cc2)CC1 (configuration not stated)	-3	1	10	11	4
C/C(=N\NC(=O)c1nn(C)c(C)c1Br)c1ccc(NC(=O)c2ccoc2C)cc1	0	-1	2	-2	31*
